Shown are actives, neighbours in structure and some others; about 1.7% of the full set was active somewhere.
SUMO1-SIM PPI – modulators of SUMO1 protein-protein interactions, primary screen, biochemical, uHTS. Small ubiquitin-related modifier 1 (Homo sapiens), P63165. SUMO1 binding to a labelled peptide, TR-FRET, 1 h. inhibition, % at 20 µM. 360,000 tested, 0.33% active. AID 602429, 2012; in the data active = inhibition above about 37%
ATG4B inhibitor – ATG4B protease inhibitors, primary screen, biochemical, fluorescence, uHTS | AID 504462, 2011 | inhibition, % at 8.33 µM | 340,000 tested, 0.51% active | ATG4B cleavage of LC3-PLA2, NBD-HPC fluorescence, 1 h | Cysteine protease ATG4B (Homo sapiens), Q9Y4P1; in the data active = inhibition above about 40%
Target sequence (Q9Y4P1 whole entry, looked up): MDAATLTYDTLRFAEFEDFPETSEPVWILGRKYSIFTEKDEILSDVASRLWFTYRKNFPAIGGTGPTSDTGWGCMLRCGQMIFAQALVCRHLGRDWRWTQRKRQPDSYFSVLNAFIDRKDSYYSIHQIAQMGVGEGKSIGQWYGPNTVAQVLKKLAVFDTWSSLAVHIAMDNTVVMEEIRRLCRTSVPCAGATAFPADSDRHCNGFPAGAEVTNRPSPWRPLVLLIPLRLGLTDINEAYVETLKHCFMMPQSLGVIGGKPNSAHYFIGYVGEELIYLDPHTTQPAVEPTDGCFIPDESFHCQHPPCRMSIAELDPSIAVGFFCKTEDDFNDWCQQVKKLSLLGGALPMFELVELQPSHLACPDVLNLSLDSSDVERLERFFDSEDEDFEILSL
Rin1 Abl inh – inhibitors of Rin1-Abl protein binding, primary screen, biochemical, TR-FRET | Tyrosine-protein kinase ABL1 (Homo sapiens) + Ras and Rab interactor 1 (Homo sapiens), … | inhibition, % at 7.35 µM | 360,000 tested, 0.4% active | AID 588664, 2011; in the data active = inhibition above about 5%, passing the limit was not always enough
Neddylation inh – inhibitors of cullin neddylation, primary screen, biochemical, TR-FRET, uHTS, NAE and Ubc12. NEDD8-conjugating enzyme Ubc12 (Homo sapiens) + NEDD8-activating enzyme E1 regulatory …. inhibition, % at 25 µM. 360,000 tested, 0.58% active. AID 651699, 2012; in the data active = inhibition above about 36%
ATG4B conf – ATG4B protease inhibitors, retest, confirmation, biochemical, fluorescence, single concentration. shares compounds with ATG4B inhibitor. 320 tested, 92% active. inhibition, % at 8.33 µM. AID 504757, 2011. ATG4B protease fluorescent substrate cleavage assay; in the data active = inhibition above about 39%
PLA2 ctr – PLA2 enzyme inhibition, counter-screen for ATG4B inhibitor project, biochemical, single concentration, uHTS hits | shares compounds with ATG4B inhibitor | inhibition, % at 8.33 µM | purified PLA2, NBD-C6-HPC fluorescence, 45 min | 1,600 tested, 66% active | AID 588402, 2011; in the data active = inhibition above about 50%
Hits are given with their value; – = inactive; · = not tested or not shown.

SMILES | SUMO1-SIM PPI | ATG4B inhibitor | Rin1 Abl inh | Neddylation inh | PLA2 ctr | others
O/N=C(/c1ccc(F)cc1)C1CC1c1c(F)cccc1Cl (centres undefined) | – | 48.0 | – | – | –
O=C(Nc1c(C(=O)O)oc2ccc(Br)cc12)c1ccccc1 | – | 48 | – | – | 57
CCCCCCCCCCCCCCCC(O)C[N+](C)(C)CCO (centres undefined) | – | 55 | – | – | – | ATG4B conf=56
CCOc1ccc(-n2c(SCc3ccc(C(=O)OC)o3)nc3c(c2=O)SCC3)cc1 | – | 59.8 | – | – | 77.5
COc1cc(NC(=O)c2ccccc2)ccc1NC(=O)Cc1ccccc1 | – | – | – | – | ·
CCOc1ccc(CCN2C(=S)N([C@@H](CC(C)C)CN3CCCC3CN3C(=S)NC[C@@H]3CC(C)C)C[C@@H]2CC(C)C)cc1 (some centres undefined) | – | · | – | – | ·
O=C(NCCCn1ccnc1)c1sc2cc([N+](=O)[O-])ccc2c1Cl | – | · | – | – | ·
C=C(CCO)C1=CCN(S(=O)C(C)(C)C)[C@H]1CCO (some centres undefined) | – | – | – | – | ·
CCOC(=O)C1=C[C@@H](c2ccccc2)N(S(=O)(=O)c2ccc(C)cc2)[C@H]1c1ccc(OC)cc1 | – | · | – | – | ·
O=C(O)c1cccc(Nc2nc3ccccc3nc2NS(=O)(=O)c2ccccc2)c1 | – | – | – | – | ·
Cc1ccc(S(=O)(=O)Oc2ccc(C(c3c(C)[nH][nH]c3=O)c3c(C)[nH][nH]c3=O)cc2)cc1 | – | 70 | – | – | 68
COc1ccc(F)cc1-c1cc(NC(C)=O)c2ncc(-c3cccc(C(F)(F)F)c3)n2c1 | – | · | – | – | ·
COc1cc(NC(=O)c2cc(=O)[nH]c3ccc(S(=O)(=O)N4CCOCC4)cc23)cc(OC)c1 | – | – | – | – | ·
O=C1/C(=C\c2cc(Cl)c(O)c(Cl)c2)SC(=S)N1Cc1ccccc1 | – | 44.5 | – | – | 60.4
O=C(COC(=O)c1cccc(S(=O)(=O)NCc2ccccc2)c1)c1ccccc1 | – | 47 | – | – | 55
O=C(Nc1nc2c(Cl)cccc2s1)C1CC1 | – | – | – | – | ·
Cc1ccc(-c2nc(Nc3cccc(C)c3)sc2CC(=O)O)cc1 | – | – | – | – | ·
CSc1nc2cc(Oc3cccc(Cl)c3Cl)c(Cl)cc2[nH]1 | – | 65.0 | – | – | 77.1
Cn1cccc1C(=O)NC(=O)COC(=O)CC12CC3CC(CC(Br)(C3)C1)C2 | – | 61 | – | – | 73
FC(F)(F)c1ccccc1Cc1c(-c2ccc(Cl)cc2)nc2ccc(Br)cn12 | – | · | – | – | ·
Cc1nc(-c2cccs2)sc1C(=O)NN | – | – | – | – | ·
Cc1c(Cl)cccc1NC(=S)NCCc1ccc(F)cc1 | – | 70.5 | – | – | 77.4
S=C(NCCc1cccc(Cl)c1)NCc1ccccc1 | – | · | – | – | ·
Cc1ccc(S(=O)c2ccc([N+](=O)[O-])c3nonc23)cc1 (centres undefined) | – | · | – | – | ·
CC(C)(C)c1ccc(-c2nc(C#N)c(N3CCC(C(N)=O)CC3)o2)cc1 | – | 56.4 | – | · | 56.1
SMILES | SUMO1-SIM PPI | ATG4B inhibitor | Rin1 Abl inh | Neddylation inh | PLA2 ctr | others
O=C1N(Cc2ccccc2)c2ccccc2OC1(F)F | – | · | – | – | ·
Cc1c(Cl)cccc1NC(=S)N1CCCN(Cc2ccc(F)cc2)C1 | – | 51.7 | – | – | 54.5
Oc1ccc2ccccc2c1CN1CCOCC1 | – | – | – | – | ·
CC(C)(C)c1cc(C(=O)NNc2cc(C(F)(F)F)ccc2Cl)n(Cc2ccccc2)n1 | – | 43 | – | – | 63
O=C(CCN1C(=O)/C(=C/c2ccco2)SC1=S)Nc1ccc(O)cc1C(=O)O | 40 | 43 | – | – | –
CCOc1ccc(N=Nc2ccc(O)c3ncccc23)cc1 | – | – | – | – | ·
Cc1cccc(NC(=S)NCCSc2ccc(Cl)cc2)c1 | – | 50.9 | – | – | 64.4

Compound activity from PubChem.
